For 10 molecules, growth inhibition results are on record in PubChem BioAssay (NCI).

Assay [1] in a line: NCI Yeast Anticancer Drug Screen. Data for the rad50 strain (AID 155).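 Further: 0% = growth of vehicle-only cultures of the same strain.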 Particulars: S. cerevisiae rad50 strain growth inhibition, stronger effect = higher value. A digest of the protocol: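 A DNA repair-deficient yeast mutant serves as the test organism; compound-induced growth inhibition is calculated against vehicle-treated cells.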
Assay [2] in a line: NCI Yeast Anticancer Drug Screen. Data for the mec2-1 strain (AID 157). Particulars: S. cerevisiae mec2-1 strain, stronger effect = higher value. In a few lines:
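Mutant yeast (mec2-1) grown with compound; growth inhibition relative to vehicle control reported.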

Assay [3] in a line: NCI Yeast Anticancer Drug Screen. Data for the sgs1 mgt1 strain (AID 161).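 Further: 0% = growth of cultures given vehicle only.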 Particulars: S. cerevisiae sgs1 mgt1 strain, stronger effect = higher value. A digest of the protocol:
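Percent growth inhibition was derived by comparing compound-exposed mutant yeast with vehicle-exposed cultures. The strain carries alterations in DNA damage repair.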

Assay [4] is described as follows: NCI Yeast Anticancer Drug Screen. Data for the cln2 rad14 strain (AID 165).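 Further: 0% = growth equal to vehicle treated cultures.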 Particulars: S. cerevisiae cln2 rad14 strain, stronger effect = higher value. A digest of the protocol:
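Readout is yeast growth inhibition versus vehicle-treated controls, using a strain with cln2 and rad14 alterations exposed to compound.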

Assay [5] can be described thus: NCI Yeast Anticancer Drug Screen. Data for the bub3 strain (AID 167). Particulars: S. cerevisiae bub3 mutant strain, stronger effect = higher value. A digest of the protocol: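 Inhibition values come from growth of compound-treated mutant yeast normalised to vehicle-treated controls.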
Assay [6] in a line: NCI Yeast Anticancer Drug Screen. Data for the mlh1 rad18 strain (AID 175). The settings on record: S. cerevisiae mlh1 rad18 strain growth inhibition, stronger effect = higher value. A digest of the protocol:
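Genetically defined yeast (DNA repair-deficient) exposed to compounds; growth inhibition determined relative to vehicle.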

Where [7] appears, read: at 5.0 µM (retest, dose inferred, filed as 0.5).
Setting [8] is: at 50.0 µM (retest, dose inferred, filed as 5.0).

About 79,000 compounds went through this panel and 15% of them were active in at least one assay; those are over-represented in the sample as a whole. Values without a mark were called inactive. Active and inactive are the calls of the source. No stated cut-off is given here; in the data, active means growth inhibition above about 70%; inactive means the rest.

With `CN(C=O)NC(=O)N(CCCl)N=O`, the growth inhibition in assay [1] (setting [7]) is 19%; in assay [1] (setting [8]), 21%; in assay [1] (at 50.0 µM) it was 55.2%; in assay [2] (setting [7]), 13%; in assay [2] (setting [8]), 1%; in assay [2] (at 50.0 µM) it was 62.5%. Also, the growth inhibition was 22% in assay [3] (setting [7]); 21% in assay [3] (setting [8]); -13.2% in assay [3] (at 50.0 µM); 23% in assay [4] (setting [7]); 16% in assay [4] (setting [8]); 11.2% in assay [4] (at 50.0 µM). Also, the growth inhibition is 12% in assay [5] (setting [7]); 4% in assay [5] (setting [8]); -9.1% in assay [5] (at 50.0 µM); 16% in assay [6] (setting [7]); 23% in assay [6] (setting [8]); -11.4% in assay [6] (at 50.0 µM).

For the molecule `C[C@@H]1C[C@H]2CC[C@H](O2)[C@H](C)C(=O)O[C@@H](C)C[C@@H]2CC[C@@H](O2)[C@@H](C)C(=O)O[C@H](C)C[C@H]2CC[C@H](O2)[C@H](C)C(=O)O[C@@H](C)C[C@@H]2CC[C@@H](O2)[C@@H](C)C(=O)O1`, the growth inhibition in assay [1] (setting [7]) was 64%; in assay [1] (setting [8]), 94% (active); in assay [1] (at 50.0 µM) it was 84.3% (active); in assay [2] (setting [7]), 78% (active); in assay [2] (setting [8]), 97% (active); in assay [2] (at 50.0 µM), 88% (active). Moreover, the growth inhibition in assay [3] (setting [7]) was 88% (active); in assay [3] (setting [8]) it was 95% (active); in assay [3] (at 50.0 µM), 87.8% (active); in assay [4] (setting [7]) it was 55%; in assay [4] (setting [8]), 83% (active); in assay [4] (at 50.0 µM) it was 81.6% (active). Also, the growth inhibition was 62% in assay [5] (setting [7]); 89% (active) in assay [5] (setting [8]); 84.3% (active) in assay [5] (at 50.0 µM); 76% (active) in assay [6] (setting [7]); 96% (active) in assay [6] (setting [8]); 82.3% (active) in assay [6] (at 50.0 µM).

For `C[C@@H]1C[C@@H]([C@H](O)CC2CC(=O)NC(=O)C2)C(=O)[C@@H](C)C1`, the growth inhibition is 95% (active) in assay [1] (setting [7]); 99% (active) in assay [1] (setting [8]); 92% (active) in assay [1] (at 50.0 µM); 98% (active) in assay [2] (setting [7]); 100% (active) in assay [2] (setting [8]); 93.6% (active) in assay [2] (at 50.0 µM). Further, the growth inhibition in assay [3] (setting [7]) is 94% (active); in assay [3] (setting [8]) it was 99% (active); in assay [3] (at 50.0 µM) it was 94.2% (active); in assay [4] (setting [7]) it was 98% (active); in assay [4] (setting [8]), 99% (active); in assay [4] (at 50.0 µM), 90.7% (active). The growth inhibition was 98% (active) in assay [5] (setting [7]); 99% (active) in assay [5] (setting [8]); 93.7% (active) in assay [5] (at 50.0 µM); 93% (active) in assay [6] (setting [7]); 99% (active) in assay [6] (setting [8]); 92.1% (active) in assay [6] (at 50.0 µM).

Regarding `C#CC[As+](c1ccccc1)(c1ccccc1)c1ccccc1`, the growth inhibition was 31% in assay [1] (setting [7]); 98% (active) in assay [1] (setting [8]); 88.4% (active) in assay [1] (at 50.0 µM); 29% in assay [2] (setting [7]); 99% (active) in assay [2] (setting [8]); 91.8% (active) in assay [2] (at 50.0 µM). Moreover, the growth inhibition in assay [3] (setting [7]) is 45%; in assay [3] (setting [8]) it was 100% (active); in assay [3] (at 50.0 µM), 92.5% (active); in assay [4] (setting [7]) it was 37%; in assay [4] (setting [8]), 95% (active); in assay [4] (at 50.0 µM) it was 88.8% (active). Also, the growth inhibition in assay [5] (setting [7]) was 34%; in assay [5] (setting [8]), 99% (active); in assay [5] (at 50.0 µM), 91.2% (active); in assay [6] (setting [7]), 45%; in assay [6] (setting [8]), 98% (active); in assay [6] (at 50.0 µM), 88.9% (active).

`O=C1c2ccccc2C[CH]1[Hg][Cl]` (stereo not given): the growth inhibition was 99% (active) in assay [1] (setting [7]); 99% (active) in assay [1] (setting [8]); 99.2% (active) in assay [1] (at 50.0 µM); 100% (active) in assay [2] (setting [7]); 100% (active) in assay [2] (setting [8]); 99.5% (active) in assay [2] (at 50.0 µM). The growth inhibition in assay [3] (setting [7]) was 100% (active); in assay [3] (setting [8]), 99% (active); in assay [3] (at 50.0 µM) it was 99.3% (active); in assay [4] (setting [7]), 99% (active); in assay [4] (setting [8]) it was 99% (active); in assay [4] (at 50.0 µM) it was 96.2% (active). Further, the growth inhibition in assay [5] (setting [7]) was 99% (active); in assay [5] (setting [8]), 99% (active); in assay [5] (at 50.0 µM), 98.7% (active); in assay [6] (setting [7]), 99% (active); in assay [6] (setting [8]) it was 99% (active); in assay [6] (at 50.0 µM), 99.3% (active).

Regarding `Cc1ccc(NC(=O)CBr)cc1`, the growth inhibition is 92% (active) in assay [1] (setting [7]); 99% (active) in assay [1] (setting [8]); 99.1% (active) in assay [1] (at 50.0 µM); 97% (active) in assay [2] (setting [7]); 100% (active) in assay [2] (setting [8]); 99.2% (active) in assay [2] (at 50.0 µM). For the same molecule, the growth inhibition is 97% (active) in assay [3] (setting [7]); 97% (active) in assay [3] (setting [8]); 99.2% (active) in assay [3] (at 50.0 µM); 97% (active) in assay [4] (setting [7]); 99% (active) in assay [4] (setting [8]); 98.8% (active) in assay [4] (at 50.0 µM). The growth inhibition in assay [5] (setting [7]) is 95% (active); in assay [5] (setting [8]), 99% (active); in assay [5] (at 50.0 µM) it was 99% (active); in assay [6] (setting [7]), 94% (active); in assay [6] (setting [8]), 98% (active); in assay [6] (at 50.0 µM), 99% (active).

`Sc1ccccc1.[Ag]`: the growth inhibition in assay [1] (setting [7]) is 27%; in assay [1] (setting [8]), 97% (active); in assay [1] (at 50.0 µM) it was 98.5% (active); in assay [2] (setting [7]), 58%; in assay [2] (setting [8]), 99% (active); in assay [2] (at 50.0 µM), 98.8% (active). The growth inhibition was 49% in assay [3] (setting [7]); 98% (active) in assay [3] (setting [8]); 99% (active) in assay [3] (at 50.0 µM); 20% in assay [4] (setting [7]); 97% (active) in assay [4] (setting [8]); 98.1% (active) in assay [4] (at 50.0 µM). The growth inhibition was 56% in assay [5] (setting [7]); 97% (active) in assay [5] (setting [8]); 97.9% (active) in assay [5] (at 50.0 µM); 49% in assay [6] (setting [7]); 97% (active) in assay [6] (setting [8]); 98.3% (active) in assay [6] (at 50.0 µM).

As for `Cc1cc[n+](C2C(=O)c3ccccc3C(=O)C2Nc2cc(Cl)ccc2Cl)cc1` (stereo not given), the growth inhibition in assay [1] (setting [7]) was 19%; in assay [1] (setting [8]) it was 96% (active); in assay [1] (at 50.0 µM), 96.8% (active); in assay [2] (setting [7]), 11%; in assay [2] (setting [8]) it was 98% (active); in assay [2] (at 50.0 µM), 98.8% (active). Besides, the growth inhibition in assay [3] (setting [7]) was 11%; in assay [3] (setting [8]) it was 99% (active); in assay [3] (at 50.0 µM), 78.9% (active); in assay [4] (setting [7]), 5%; in assay [4] (setting [8]) it was 95% (active); in assay [4] (at 50.0 µM), 66.2%. The growth inhibition in assay [5] (setting [7]) is 15%; in assay [5] (setting [8]) it was 98% (active); in assay [5] (at 50.0 µM), 98.5% (active); in assay [6] (setting [7]), 12%; in assay [6] (setting [8]), 98% (active); in assay [6] (at 50.0 µM), 94.5% (active).

`O=C1C(Cl)=C(Cl)C(=O)c2ccccc21`: the growth inhibition is 99% (active) in assay [1] (setting [7]); 96% (active) in assay [1] (setting [8]); 97.8% (active) in assay [1] (at 50.0 µM); 55% in assay [2] (setting [7]); 98% (active) in assay [2] (setting [8]); 97% (active) in assay [2] (at 50.0 µM). Besides, the growth inhibition in assay [3] (setting [7]) is 99% (active); in assay [3] (setting [8]), 97% (active); in assay [3] (at 50.0 µM), 98.2% (active); in assay [4] (setting [7]) it was 99% (active); in assay [4] (setting [8]) it was 95% (active); in assay [4] (at 50.0 µM), 96.6% (active). The growth inhibition in assay [5] (setting [7]) was 98% (active); in assay [5] (setting [8]), 96% (active); in assay [5] (at 50.0 µM), 97.5% (active); in assay [6] (setting [7]), 99% (active); in assay [6] (setting [8]), 96% (active); in assay [6] (at 50.0 µM) it was 98% (active).

Take `COc1ccc([Se][Se]c2ccc(OC)cc2OC)c(OC)c1`: the growth inhibition was 18% in assay [1] (setting [7]); 18% in assay [1] (setting [8]); 88.3% (active) in assay [1] (at 50.0 µM); 23% in assay [2] (setting [7]); 23% in assay [2] (setting [8]); 89.8% (active) in assay [2] (at 50.0 µM). Further, the growth inhibition in assay [3] (setting [7]) is 18%; in assay [3] (setting [8]), 18%; in assay [3] (at 50.0 µM) it was 88.5% (active); in assay [4] (setting [7]), 9%; in assay [4] (setting [8]) it was 9%; in assay [4] (at 50.0 µM), 90% (active). Further, the growth inhibition in assay [5] (setting [7]) was -4%; in assay [5] (setting [8]), -4%; in assay [5] (at 50.0 µM) it was 89.7% (active); in assay [6] (setting [7]), 12%; in assay [6] (setting [8]) it was 12%; in assay [6] (at 50.0 µM), 88.4% (active).
